# Experimental data taken from PubChem BioAssay (NCATS).
# Values without a mark were called inactive. Records with an inconclusive call do not appear. Activity calls are given as the source filed them. Unless noted, the call rests on the fitted dose curve; in most records, active means well fitted curve in either direction with a large enough effect (not every such curve was filed as active); inconclusive means small, poorly fitted or top-dose-only effect, or another doubt; inactive means flat fitted curve, though single readings scatter.
# Columns and labels:
# [1] = target: Lysosomal acid glucosylceramidase (Homo sapiens) (UniProt P04062); test: Glucocerebrosidase-p2 (AID 348; in the data active means potency below about 10 µM; further: potency means the concentration at half of the fitted maximal effect); conditions: purified GBA, blue fluorogenic substrate, 40 min
# How it was run: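 Compounds titrated from 0.6 nM upwards against 0.2 nM enzyme in pH 5.9 citric acid/KH2PO4, taurocholate, tween-20; blue fluorogenic substrate 80 uM, 40 min room temperature, stopped and read Ex 365/Em 440 for AC50.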
# [2] = AP1 Signaling Pathway (AID 357); conditions: ME-180 AP-1-bla reporter, EGF-induced, beta-lactamase ratio, 5 h; at 7.69 µM (top of the series) unless noted;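 further: ME-180 reporter cells stimulated with EGF at its EC50 level; on the % scale 0 is the no-effect control and ±100 the full control effect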
# How it was run: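 Beta-lactamase reporter under AP-1 response element, ME-180 background. Stimulus: EC50 EGF. Compound exposure 5 h, 37 °C. Detection: CCF4, 2.5 h RT, 460/530 nm. Values: AC50 from titration.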
# [3] = target: Cytochrome P450 1A2 (Homo sapiens) (UniProt P05177); test: p450-cyp1a2 (AID 410; calls by dose curve; further: potency means the concentration at half of the fitted maximal effect;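 on activity change, negative = inhibition: -100% = full effect of reference inhibitor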); conditions: recombinant CYP1A2, luciferin-ME demethylation, luminescence; series mostly up to 11.4 µM
# How it was run: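 Inhibition was calculated relative to 57 uM furafylline (full inhibition). The reaction used human CYP1A2 at 20nM with Luciferin-ME at its Km, 100uM, driven by an NADPH-regenerating system for 60 min at room temperature.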
# [4] = Stat Signaling Pathway (AID 446); conditions: ME-180 SIE beta-lactamase reporter, IL-6 stimulated, 5 h; at 7.69 µM (top of the series) unless noted;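 further: ME-180 cervical cancer cells given 40 pM IL-6 alongside compound; SIE-controlled beta-lactamase reporter measured as 460/530 nm FRET emission ratio; on the % scale 0 is the no-effect control and ±100 the full control effect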
# How it was run: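 ME-180 SIE-bla cells; overnight plating; cpd + IL-6 40 pM, 5 h, 37 C; LiveBLAzer 2.5 h RT; 460/530 nm emission ratio. Normalized to 300 pM IL-6 and 125 nM JAK inhibitor controls.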
# [5] = target: Glucocorticoid receptor (Homo sapiens) (UniProt P04150); test: GR-GFP Redistribution (AID 450;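 active means compounds whose dose series gives a full or clear partial fitted curve of increased nuclear translocation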; further: potency means the concentration at half of the fitted maximal effect); conditions: U2OS GR-GFP nuclear translocation, laser cytometry, 2 h
# [6] = target: Glucocorticoid receptor (Homo sapiens) (UniProt P04150); test: GR-EFC Redistribution (AID 451; calls by dose curve; further: potency means the concentration at half of the fitted maximal effect); conditions: CHO-K1 GR-EFC translocation, beta-gal luminescence, 2 h
# How it was run: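 CHO-K1 cells stably expressing nuclear-localized β-gal enzyme acceptor and GR fused C-terminally to the enzyme donor fragment; ligand-driven nuclear translocation restores β-gal by complementation. Compounds titrated up to 46 uM final, 2 h at 37 °C; luminescence read.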
# [7] = target: Mitogen-activated protein kinase 10 (Mus musculus) (UniProt Q61831); test: JNK3 AlphaScreen Assay (AID 530); conditions: JNK3 lysate, c-Jun phosphorylation; series mostly up to 11.4 µM;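 further: kinase came from lysate of stimulated human HepG2 cells; signal reports phosphorylation of biotinylated GST-cJun 1-79 at Ser73 with 10 µM ATP; on the % scale 0 is the no-effect control and ±100 the full control effect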
# How it was run: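 JNK3 came from HepG2 lysates pre-activated with IL-1beta and TNF-alpha and phosphorylated biotinylated GST-cJun (1-79) at 10 uM ATP, pH 7.6, room temperature. Compounds were titrated. AlphaScreen signal used anti-phospho-cJun (Ser73) antibody.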
# [8] = target: 3',5'-cyclic-AMP phosphodiesterase 4B (Homo sapiens) (UniProt Q07343); test: qHTS Assay for Inhibitors of PDE-IV (AID 607; active means well fitted activation curve with a large enough effect in the main read-out, with a control signal flat, not every such curve was filed as active; further: % of control where 0% means no effect); conditions: HEK293 ACTOne CNG channel cells, membrane potential fluorescence; series mostly up to 22.9 µM
# How it was run: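 ACTOne HEK293 cells carry a modified cAMP-gated CNG channel and express endogenous PDE4; plated 1000 cells/well, compounds up to 22.9 uM final. Membrane-potential dye fluorescence (ex 535/em 590) was read; parental cells received 10 uM forskolin + 100 uM RO 20-1724.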
# [9] = target: Cytochrome P450 2C9 (Homo sapiens) (UniProt P11712); test: qHTS Assay for Inhibitors and Substrates of Cytochrome P450 2C9 (AID 883; active means well fitted curve in the direction sought with a large enough effect; an effect the other way counts as inactive or inconclusive; further: nearly all actives have a fitted effect of over 60% in size; further: potency means the concentration at half of the fitted maximal effect; on activity change, negative = inhibition: on the % scale 0 is the no-effect control and ±100 the full control effect); conditions: recombinant CYP2C9, luciferin-H luminescence, 60 min; series mostly up to 11.4 µM
# How it was run: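 A luminogenic readout tracked human CYP2C9 (10nM) converting deoxyluciferin (100uM, at KM) in 25mM KPO4 during 60 min at 37C with regenerated NADPH. Values normalized to 57uM sulphaphenazole as complete inhibition.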
# [10] = target: Cytochrome P450 3A4 (Homo sapiens) (UniProt P08684); test: qHTS Assay for Activators of Cytochrome P450 3A4 (AID 885; active means well fitted curve in the direction sought with a large enough effect; an effect the other way counts as inactive or inconclusive; further: nearly all actives have a fitted effect of over 65% in size); conditions: recombinant CYP3A4, Luciferin-PPXE luminescence, 60 min; series mostly up to 11.4 µM
# How it was run: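 20nM CYP3A4 + 25uM Luciferin-PPXE (=KM), 200mM KPO4; cpd 10 min RT; NADPH regen, 60 min RT; stop w/ detection buffer, 20 min; luminescence. Normalized to 57 uM ketoconazole.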
# [11] = target: Cytochrome P450 2C19 (Homo sapiens) (UniProt P33261); test: qHTS Assay for Inhibitors and Substrates of Cytochrome P450 2C19 (AID 899; active means well fitted curve in the direction sought with a large enough effect; an effect the other way counts as inactive or inconclusive; further: potency means the concentration at half of the fitted maximal effect; nearly all actives have a fitted effect of over 60% in size); conditions: recombinant CYP2C19, luciferin-H EGE luminescence; series mostly up to 11.4 µM
# How it was run: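 NADPH-dependent conversion of Luciferin-H EGE (10uM, at KM) by 5nM enzyme in 50mM KPO4, 60 min at 37C following 10 min compound preincubation. Stopped with luciferin detection buffer; luminescence read after 20 min.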
# [12] = target: Cytochrome P450 2D6 (Homo sapiens) (UniProt P10635); test: qHTS Assay for Inhibitors and Substrates of Cytochrome P450 2D6 (AID 891; active means well fitted curve in the direction sought with a large enough effect; an effect the other way counts as inactive or inconclusive; further: potency means the concentration at half of the fitted maximal effect; nearly all actives have a fitted effect of over 60% in size); conditions: recombinant CYP2D6, luciferin-ME EGE luminescence; series mostly up to 11.4 µM
# How it was run: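 Human CYP2D6 (5 nM) with 30 uM Luciferin-ME EGE (at Km) in 100 mM KPO4, compound preincubated 10 min, then NADPH regeneration system for 60 min at room temperature. Luciferin read by luminescence; normalized to 1.43 uM quinidine.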
# [13] = qHTS Assay for Identification of Small Molecule Agonists for Hypoxia Response Element Signaling Pathway (AID 914; active means well fitted activation curve with a large enough effect in the signal ratio, with a control signal flat, not every such curve was filed as active; the % refers to the signal ratio; further: % of control where 0% means no effect); conditions: ME-180 (cervical carcinoma) HRE-bla reporter, beta-lactamase ratio, CoCl2, 17 h; activation: stronger effect = higher value
# How it was run: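 HRE-bla ME-180 cells with beta-lactamase reporter under hypoxia response element, compounds with EC50 CoCl2 for 17 hours at 37 C. CCF4 substrate, 460nm/530nm emission ratio gave %Activity; AC50 from titration series.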
# [14] = target: Cytochrome P450 3A4 (Homo sapiens) (UniProt P08684); test: qHTS Assay for Inhibitors and Substrates of Cytochrome P450 3A4 (AID 884; active means well fitted curve in the direction sought with a large enough effect; an effect the other way counts as inactive or inconclusive; further: potency means the concentration at half of the fitted maximal effect; nearly all actives have a fitted effect of over 50% in size); conditions: recombinant CYP3A4, Luciferin-PPXE luminescence; series mostly up to 57.1 µM
# How it was run: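 20 nM human CYP3A4 with 25 uM Luciferin-PPXE (at KM) in 200 mM KPO4, preincubated 10 min with compound; NADPH regeneration started a 60 min RT reaction. Luciferin detected by luminescence, normalized to 57 uM ketoconazole as full inhibition.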
# Glucocorticoid receptor (Homo sapiens), sequence (P04150 whole entry, looked up, the tested form may be a part): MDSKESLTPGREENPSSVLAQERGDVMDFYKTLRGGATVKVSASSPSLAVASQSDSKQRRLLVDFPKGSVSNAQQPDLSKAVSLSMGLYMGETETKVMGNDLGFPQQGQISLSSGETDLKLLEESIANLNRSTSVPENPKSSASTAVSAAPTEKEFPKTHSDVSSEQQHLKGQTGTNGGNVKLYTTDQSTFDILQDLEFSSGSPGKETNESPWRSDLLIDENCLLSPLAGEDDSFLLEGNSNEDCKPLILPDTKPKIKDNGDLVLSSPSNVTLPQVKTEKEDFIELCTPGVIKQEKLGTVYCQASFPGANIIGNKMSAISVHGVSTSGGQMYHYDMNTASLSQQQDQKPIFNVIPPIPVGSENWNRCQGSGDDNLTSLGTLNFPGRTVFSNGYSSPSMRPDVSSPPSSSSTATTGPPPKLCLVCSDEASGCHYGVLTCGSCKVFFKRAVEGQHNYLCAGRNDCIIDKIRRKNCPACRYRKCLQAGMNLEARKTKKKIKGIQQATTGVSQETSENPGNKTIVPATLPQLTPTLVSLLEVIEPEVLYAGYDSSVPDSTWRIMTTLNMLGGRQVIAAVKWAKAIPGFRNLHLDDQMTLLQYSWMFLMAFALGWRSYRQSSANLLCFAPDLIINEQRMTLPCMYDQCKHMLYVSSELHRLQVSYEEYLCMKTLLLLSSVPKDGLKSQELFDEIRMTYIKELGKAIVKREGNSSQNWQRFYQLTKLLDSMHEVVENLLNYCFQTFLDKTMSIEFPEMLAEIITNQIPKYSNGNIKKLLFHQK
# Cytochrome P450 2C19 (Homo sapiens), sequence (P33261 whole entry, looked up): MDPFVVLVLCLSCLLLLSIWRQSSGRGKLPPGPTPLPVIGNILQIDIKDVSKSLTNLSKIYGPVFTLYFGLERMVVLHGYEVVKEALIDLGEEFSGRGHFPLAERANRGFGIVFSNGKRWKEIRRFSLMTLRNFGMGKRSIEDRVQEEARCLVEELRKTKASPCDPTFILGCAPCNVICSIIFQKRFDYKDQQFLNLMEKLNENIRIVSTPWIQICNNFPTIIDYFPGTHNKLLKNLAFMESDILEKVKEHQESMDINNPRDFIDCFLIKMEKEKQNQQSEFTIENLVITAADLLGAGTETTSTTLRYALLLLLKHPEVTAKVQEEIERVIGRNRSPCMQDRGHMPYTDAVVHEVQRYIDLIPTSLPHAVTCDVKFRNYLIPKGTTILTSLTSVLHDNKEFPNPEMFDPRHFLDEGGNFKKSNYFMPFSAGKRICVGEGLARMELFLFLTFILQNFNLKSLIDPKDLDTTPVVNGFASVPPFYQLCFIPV
# 3',5'-cyclic-AMP phosphodiesterase 4B (Homo sapiens), sequence (Q07343 whole entry, looked up): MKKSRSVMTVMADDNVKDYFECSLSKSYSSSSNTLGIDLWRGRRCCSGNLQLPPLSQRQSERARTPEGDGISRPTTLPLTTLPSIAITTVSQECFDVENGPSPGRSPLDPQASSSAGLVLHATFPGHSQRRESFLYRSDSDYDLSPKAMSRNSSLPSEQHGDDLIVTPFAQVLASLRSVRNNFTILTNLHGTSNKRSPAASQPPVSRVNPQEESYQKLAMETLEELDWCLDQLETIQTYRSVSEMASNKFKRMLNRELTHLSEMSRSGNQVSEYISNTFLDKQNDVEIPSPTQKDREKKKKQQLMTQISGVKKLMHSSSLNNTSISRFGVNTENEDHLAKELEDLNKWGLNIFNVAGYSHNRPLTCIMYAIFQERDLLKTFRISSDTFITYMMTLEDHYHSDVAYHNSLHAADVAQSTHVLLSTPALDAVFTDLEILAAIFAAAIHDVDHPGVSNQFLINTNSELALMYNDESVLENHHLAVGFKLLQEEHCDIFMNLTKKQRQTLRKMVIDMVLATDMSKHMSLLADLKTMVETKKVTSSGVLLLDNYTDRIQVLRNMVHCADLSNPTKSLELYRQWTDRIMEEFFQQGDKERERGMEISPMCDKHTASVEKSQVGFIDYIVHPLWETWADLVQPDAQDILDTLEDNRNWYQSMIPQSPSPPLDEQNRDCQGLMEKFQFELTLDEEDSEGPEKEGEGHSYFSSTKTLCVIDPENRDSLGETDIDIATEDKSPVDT
# Cytochrome P450 3A4 (Homo sapiens), sequence (P08684 whole entry, looked up): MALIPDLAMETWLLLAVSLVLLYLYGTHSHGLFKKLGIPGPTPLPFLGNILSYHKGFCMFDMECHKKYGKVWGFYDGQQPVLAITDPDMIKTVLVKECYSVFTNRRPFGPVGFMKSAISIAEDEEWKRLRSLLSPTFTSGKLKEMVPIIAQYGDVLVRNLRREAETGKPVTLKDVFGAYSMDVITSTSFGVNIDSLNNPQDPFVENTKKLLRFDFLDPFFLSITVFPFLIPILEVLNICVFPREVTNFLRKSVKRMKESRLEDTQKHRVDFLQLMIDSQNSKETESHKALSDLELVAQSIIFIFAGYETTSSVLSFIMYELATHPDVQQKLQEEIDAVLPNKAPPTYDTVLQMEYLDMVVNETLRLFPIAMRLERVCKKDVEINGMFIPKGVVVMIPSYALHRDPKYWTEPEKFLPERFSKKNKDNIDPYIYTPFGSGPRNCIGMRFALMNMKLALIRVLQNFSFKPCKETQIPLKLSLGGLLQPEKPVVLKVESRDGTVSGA
# Lysosomal acid glucosylceramidase (Homo sapiens), sequence (P04062 whole entry, looked up): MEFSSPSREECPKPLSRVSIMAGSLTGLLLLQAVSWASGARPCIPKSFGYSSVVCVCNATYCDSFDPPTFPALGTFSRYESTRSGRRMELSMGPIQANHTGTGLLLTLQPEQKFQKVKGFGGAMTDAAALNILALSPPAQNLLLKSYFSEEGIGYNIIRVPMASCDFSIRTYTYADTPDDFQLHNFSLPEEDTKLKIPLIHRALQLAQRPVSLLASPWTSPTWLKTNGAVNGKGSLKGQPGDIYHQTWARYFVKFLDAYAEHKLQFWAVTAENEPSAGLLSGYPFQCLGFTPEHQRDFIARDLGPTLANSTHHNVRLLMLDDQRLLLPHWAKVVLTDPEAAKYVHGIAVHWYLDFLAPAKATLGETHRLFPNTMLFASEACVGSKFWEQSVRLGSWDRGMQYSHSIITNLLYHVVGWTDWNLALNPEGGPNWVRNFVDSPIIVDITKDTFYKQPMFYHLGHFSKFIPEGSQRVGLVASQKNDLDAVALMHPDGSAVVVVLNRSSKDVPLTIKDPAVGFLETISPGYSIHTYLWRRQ
# Cytochrome P450 1A2 (Homo sapiens), sequence (P05177 whole entry, looked up): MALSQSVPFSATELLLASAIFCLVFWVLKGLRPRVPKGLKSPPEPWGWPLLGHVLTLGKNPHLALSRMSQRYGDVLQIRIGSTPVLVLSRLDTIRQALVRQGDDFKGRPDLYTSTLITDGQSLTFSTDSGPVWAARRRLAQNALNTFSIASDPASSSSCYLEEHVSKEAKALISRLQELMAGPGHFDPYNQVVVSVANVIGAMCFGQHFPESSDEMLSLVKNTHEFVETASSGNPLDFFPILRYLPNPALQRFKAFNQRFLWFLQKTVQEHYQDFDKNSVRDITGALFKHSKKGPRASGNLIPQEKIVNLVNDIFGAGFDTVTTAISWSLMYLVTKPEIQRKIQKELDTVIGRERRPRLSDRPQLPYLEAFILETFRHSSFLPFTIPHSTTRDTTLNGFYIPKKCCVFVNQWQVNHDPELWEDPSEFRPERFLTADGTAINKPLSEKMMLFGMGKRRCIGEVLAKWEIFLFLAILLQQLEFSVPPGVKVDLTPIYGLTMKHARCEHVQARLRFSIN
# Cytochrome P450 2C9 (Homo sapiens), sequence (P11712 whole entry, looked up): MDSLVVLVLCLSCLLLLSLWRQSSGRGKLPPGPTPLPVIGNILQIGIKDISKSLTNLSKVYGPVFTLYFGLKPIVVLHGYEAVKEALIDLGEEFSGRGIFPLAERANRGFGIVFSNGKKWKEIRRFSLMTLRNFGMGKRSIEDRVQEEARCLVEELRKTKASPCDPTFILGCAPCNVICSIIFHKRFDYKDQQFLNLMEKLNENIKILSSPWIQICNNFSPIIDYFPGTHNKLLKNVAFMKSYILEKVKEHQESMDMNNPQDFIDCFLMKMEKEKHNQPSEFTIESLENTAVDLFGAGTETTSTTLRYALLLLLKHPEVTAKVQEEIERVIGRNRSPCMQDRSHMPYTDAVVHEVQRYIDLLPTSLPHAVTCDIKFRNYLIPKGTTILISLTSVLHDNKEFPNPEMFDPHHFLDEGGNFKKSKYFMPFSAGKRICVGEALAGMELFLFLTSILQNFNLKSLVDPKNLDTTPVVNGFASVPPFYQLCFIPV
# Cytochrome P450 2D6 (Homo sapiens), sequence (P10635 whole entry, looked up): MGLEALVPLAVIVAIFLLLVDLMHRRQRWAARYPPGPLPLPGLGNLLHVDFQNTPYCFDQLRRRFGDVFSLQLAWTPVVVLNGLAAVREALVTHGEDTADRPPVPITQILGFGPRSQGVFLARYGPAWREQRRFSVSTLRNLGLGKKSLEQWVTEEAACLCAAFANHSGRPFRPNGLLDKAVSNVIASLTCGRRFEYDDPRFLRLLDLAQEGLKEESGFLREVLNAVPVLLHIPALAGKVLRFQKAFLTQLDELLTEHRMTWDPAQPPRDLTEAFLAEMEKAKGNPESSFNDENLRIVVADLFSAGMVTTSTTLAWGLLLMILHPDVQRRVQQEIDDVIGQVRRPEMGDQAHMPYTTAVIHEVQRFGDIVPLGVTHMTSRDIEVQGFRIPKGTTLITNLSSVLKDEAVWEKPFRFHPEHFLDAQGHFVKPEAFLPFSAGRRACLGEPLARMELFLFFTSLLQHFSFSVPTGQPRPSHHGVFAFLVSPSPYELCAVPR
SMILES,Potency [1] [µM],"activity change, negative = inhibition [2] [%]",Potency [3],"activity, negative = inhibition [4] [%]",Potency [5],Potency [6] [µM],Potency [7],Potency [8],Potency [9],Potency [10],Potency [11],Potency [12],activation [13] [%],"activity change, negative = inhibition [3]",Potency [14]
Cc1cc(OCc2nc(N)nc(N)c2-c2ccc(Cl)c(Cl)c2)ccc1[N+](=O)[O-],> 11.4,-18.3,5.01 µM (active),-17.5,> 46 µM,> 9.22,inactive,inactive,1.58 µM (active),inactive,3.16 µM (active),,,,
CN(C)CC(C)(C)CN1c2ccccc2Sc2ccccc21,> 11.4,24,inactive,0.898,> 46 µM,> 9.22,inactive,inactive,,inactive,,0.199 µM (active),,,
N[C@@H](Cc1ncccn1)C(=O)O,> 11.4,-0.104,inactive,3.82,> 46 µM,> 9.22,inactive,inactive,inactive,,,,,,
Clc1ccc(Cl)c(Nc2ccnc(SCc3ccccc3)n2)c1,> 11.4,1.81,0.501 µM (active),0.24,> 46 µM,> 9.22,inactive,inactive,,inactive,5.01 µM (active),,-13.8,,
Cc1cc(C)cc(C(=N)c2ccccc2Cc2cccc3ccccc23)c1,> 11.4,1.53,,8.92,> 46 µM,> 9.22,inactive,inactive,inactive,inactive,1.58 µM (active),,,-5.4% [at 2.29 µM],
N=C(N)SCc1nc(-c2ccc(Cl)cc2)no1,> 11.4,26,1.26 µM (active),17.8,> 46 µM,> 9.22,inactive,inactive,3.98 µM (active),inactive,,,,,
C[C@@]12C[C@H](O)[C@@H]3[C@H](CCC4=CC(=O)CC[C@]43C)[C@H]1CC[C@@H]2c1csc(N)n1,> 11.4,4.13,,-3.43,1.73 µM (active),> 9.22,inactive,inactive,,inactive,3.98 µM (active),,,-9.8% [at 2.29 µM],2.51 µM (active)
Oc1ccc2ccccc2c1/C=C\c1ccc2c(Br)cc(Br)c(O)c2n1,> 11.4,-7.49,3.98 µM (active),1.04,> 46 µM,> 9.22,inactive,inactive,2.51 µM (active),,,,,,
N[C@@H](CC1=CS(=O)(=O)c2ccc(Cl)cc21)C(=O)O,> 11.4,-5.74,0.398 µM (active),-1.77,> 46 µM,> 9.22,inactive,inactive,,inactive,,,,,
Cc1ccccc1C(=N)c1ccccc1Cc1cccc2ccccc12,> 11.4,5.2,,9.25,> 46 µM,> 9.22,inactive,inactive,,inactive,,,,-17.7% [at 2.29 µM],
O[C@H](CNc1ccccn1)c1ccccc1,> 11.4,1.58,inactive,4.88,> 46 µM,> 9.22,inactive,inactive,,,,1.58 µM (active),,,
CC(=O)O[C@H]1CC[C@@]2(C)C(=CC[C@@H]3[C@H]4CC[C@@H]([C@H](C)C(=O)O)[C@]4(C)CC[C@H]32)C1,> 11.4,-2.09,3.16 µM (active),9.87,> 46 µM,> 9.22,inactive,inactive,,,,,1.23,,
CCN(CC)CC[n+]1ccc2c(C)c3[nH]c4ccccc4c3c(C)c2c1,> 11.4,-22.3,2.51 µM (active),29.6,> 46 µM,,inactive,inactive,,,,,,,
CN(C)CCCc1c2ccccc2nc2ccc(Cl)cc12,> 11.4,14.2,3.98 µM (active),18.2,> 46 µM,> 9.22,inactive,inactive,,,,1.58 µM (active),,,
